In PubChem BioAssay AID1745847 (National Center for Advancing Translational Sciences (NCATS), 2022):
The campaign covered roughly 2,100 compounds. About 670 (32%) were called active. Roughly 50% stayed inconclusive and do not appear here. Calls come from the whole dose curve; as a rule, active = well fitted inhibition curve with a large enough effect; inconclusive = small, poorly fitted or top-dose-only effect; inactive = no such curve, though single readings can be large or run the other way. This is one part of the list.

test: CMV-Luciferase Counterscreen for Inhibitors of ATXN expression; settings: HEK-293 CMV-luciferase reporter, luminescence, 24 h; series mostly up to 57.5 µM; note: nearly all actives have a fitted effect of over 55% in size
% is set by controls: 0 for no effect and ±100 for the full control effect; potency is the fitted concentration of half-maximal effect.

Compound	activity change, negative = inhibition	Potency
CCSc1nc2ccccc2n1C(=O)/C=C\c1ccc(OC)c(OC)c1		14.1 µM (active)
N#C/C(=C\c1ccc([N+](=O)[O-])o1)c1nc2ccccc2[nH]1		22.4 µM (active)
COc1ccc(Cl)cc1S(=O)(=O)N1CCN(C(=O)c2n[nH]c(=O)c3ccccc23)CC1	-26.4% [at 11.4 µM] (inactive)	
O=C(N/N=C/c1ccccc1O)c1cccc(C(F)(F)F)c1		0.501 µM (active)
Cc1cccc(/C=C/C(=O)c2ccc([N+](=O)[O-])o2)c1		3.55 µM (active)
COc1cc(N)ccc1Nc1c2ccccc2nc2ccccc12		25.1 µM (active)
COc1cccc(OC)c1C(=O)OCC(=O)NC(=O)NCc1ccccc1	-4.44% [at 11.4 µM] (inactive)	
CC1CC(C)CN(CCCNC(=O)c2cc3c(s2)-c2ccccc2OC3)C1 (stereo not given)	-23% [at 11.4 µM] (inactive)	
NNc1ncnc2scc(-c3ccc(Cl)cc3)c12		25.1 µM (active)
COc1ccccc1-c1cc2nc(-c3ccccc3)cc(N3CCN(C(=O)c4ccco4)CC3)n2n1		7.94 µM (active)
COc1ccccc1N(CC(=O)N/N=C(\C)c1ccccc1O)S(=O)(=O)c1ccc(C)cc1		11.2 µM (active)
CSCC[C@H](NC(=O)OC(C)(C)C)C(=O)N/N=C/c1cccc2cccnc12		inactive
Cc1c(N=C2C=CC(=O)c3ccccc32)c(=O)n(-c2ccccc2)n1C		31.6 µM (active)
O=c1cc(-c2ccccc2Cl)oc2c([N+](=O)[O-])c(O)cc(O)c12		1.26 µM (active)
Cc1c(Cl)c([N+](=O)[O-])nn1Cc1ccc(C(=O)N/N=C\c2cc(Cl)ccc2O)o1		0.631 µM (active)
CCCCOC(=O)/C=C\C(=O)NC(N)=O		14.1 µM (active)
COc1cc(OC)cc(-c2cc3nc(C)c(CCC(=O)O)c(C)n3n2)c1		1 µM (active)
Cc1ccc(S(=O)(=O)N(Cc2ccccc2)c2ccccc2C(=O)NCc2ccco2)cc1		22.4 µM (active)
CC(=O)Nc1ccc(NC2=Nc3ccccc3N3C2=Nc2c(c(C)nn2-c2ccccc2)C3c2ccccc2)cc1 (stereo not given)		1.12 µM (active)
O=C(CNC(=O)c1ccccc1F)N/N=C/c1cc(Br)ccc1OC(=O)/C=C/c1ccco1		12.6 µM (active)
COc1ccc(-c2nn(-c3ccccc3)cc2C(=O)NC(=S)NNC(=O)c2ccncc2)cc1		8.91 µM (active)
CCN(CC)CCCNc1nc2ccccc2c2nc(-c3ccncc3)nn12		12.6 µM (active)
CCCCC(=O)N(CCOC)c1nnc(-c2ccccc2C)s1		inactive
O=C(NCc1ccccc1)C1=C[C@@H](c2csc3ccccc23)C[C@@H](OCCCCO)O1		3.55 µM (active)
Cc1ccc(C)c(N2CCN(C(=O)CCCCCn3c(=S)[nH]c4ccc(N5CCOCC5)cc4c3=O)CC2)c1		3.16 µM (active)
CCN1CCN(C(c2ccc(C(F)(F)F)cc2)c2ccc3cccnc3c2O)CC1 (stereo not given)		14.1 µM (active)
Cc1ccc(-c2noc(CCCC(=O)NC3CCCC3)n2)cc1		7.08 µM (active)
CC(C)=C1SC(N2CCN(c3ccc(C)c(Cl)c3)CC2)=NC1=O	103% [at 11.4 µM] (inactive)	

Compound	activity change, negative = inhibition	Potency
CCN(CC)CCn1c2ccccc2c2cnc(N)c(C#N)c21	-22.5% [at 11.4 µM] (inactive)	
Cc1cc(Oc2ccc(Cl)cc2)nc(-c2ccccn2)n1		inactive
CCCN(CCC)S(=O)(=O)c1ccc(C(=O)Nc2nnc(-c3cc(OC)cc(OC)c3)o2)cc1		0.794 µM (active)
Cc1cc(N/N=C\c2ccc(Br)cc2)nc(-n2nc(C)cc2C)n1		inactive
O=C(CSc1n[nH]c(-c2ccccn2)n1)Nc1ccc(F)cc1		8.91 µM (active)
CC1(C(=O)NCc2ccco2)CCN1C(=O)C1(c2ccccc2)CC1 (stereo not given)	-4.65% [at 11.4 µM] (inactive)	
Cc1nc2ccccc2n1-c1nc(-c2ccco2)cc(C(F)(F)F)n1		inactive
COCCNc1nc(-c2cc(C)n(CCc3ccc(OC)cc3)c2C)cs1		inactive
O=C(N/N=C/c1cc(Br)ccc1OC(=O)c1ccc(Br)cc1)c1ccncc1		3.98 µM (active)
Cc1ccnc(NC(=S)N2CCN(c3cccc(C(F)(F)F)c3)CC2)c1		inactive
O=C(CCCN1C(=O)S/C(=C\c2ccccc2)C1=O)NNC(=O)c1ccccc1O		2.24 µM (active)
C=CCc1cccc(/C=N/NC(=O)C(C)Nc2ccc(C)cc2)c1O (stereo not given)		10 µM (active)
COc1ccc(/C=N/NC(=O)c2cccc([N+](=O)[O-])c2)c2ccccc12	-1.17% [at 11.4 µM] (inactive)	
CC(=O)Nc1ccc(C(=O)N/N=C/c2cc(Br)cc(Br)c2O)cc1		11.2 µM (active)
COc1ccc(-c2cc(NC=O)c3ncc(-c4cccc(C(=O)NCCN(C)C)c4)n3c2)cc1		inactive
CCOc1cc([C@@H]2C[C@H]3CN(c4ccccc4)C(=O)[C@]34CCCN24)ccc1OC		inactive
COc1cccc(CN(C)C(=O)c2ccc(OCC(=O)Nc3cccc(C(F)(F)F)c3)c(OC)c2)c1		7.08 µM (active)
CCCCOc1ccccc1NC(=O)Cn1c(-c2nonc2N)nc2ccccc21		inactive
COc1ccc(-c2nc(NC(=O)C3CC(=O)N(c4ccc5c(c4)OCCO5)C3)sc2C)cc1 (stereo not given)		10 µM (active)
Nc1nonc1-n1nnc(C(=O)N/N=C/c2ccccc2O)c1CN1CCCC1		10 µM (active)
O=C(/C=C/Nc1ccc(S(=O)(=O)Nc2ncccn2)cc1)c1ccc(Cl)c(Cl)c1		inactive
COc1cccc(/C=N/NC(=O)CSc2ccccc2C)c1O		7.08 µM (active)
CSc1sc(-c2nnc(SCC(=O)Nc3ccc(Cl)cc3)n2C)c2c1C=CCC2	-19.8% [at 11.4 µM] (inactive)	
FC(F)(F)c1cc(-c2ccccn2)nc2cc(-c3ccccc3)nn12		inactive
Fc1ccc2[nH]c3c(NCc4ccccc4)ncnc3c2c1		0.631 µM (active)
CCOC(=O)c1ccccc1NC(=O)CSc1nc2ccccc2c(=O)n1CCCN1CCOCC1		17.8 µM (active)
CCCCC(=O)NC(c1ccccc1)c1ccc2cccnc2c1O (stereo not given)		3.98 µM (active)
